# Bioassay records (PubChem)
# This is a sample that favours compounds with a hit; in the whole collection about 3.5% have one here.
# FBW7 act = activators of human E3 ligase FBW7; Q969H0; AlphaScreen FBW7–phospho-cyclin E peptide binding, activator screen; normalized activity (activation), % at 26.1 µM; 650,000 compounds, 0.13% hits; in the data active means normalized activity above about 1.9%;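 further: purified mutant Fbw7 with reduced substrate affinity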
# MITF inh = inhibitors of human MITF; inhibition, % at 2.6 µM; AlphaScreen MITF homodimerization, bead proximity signal; 650,000 compounds, 0.91% hits; O75030; in the data active means inhibition above about 50%
# Target sequence (O75030 whole entry, looked up): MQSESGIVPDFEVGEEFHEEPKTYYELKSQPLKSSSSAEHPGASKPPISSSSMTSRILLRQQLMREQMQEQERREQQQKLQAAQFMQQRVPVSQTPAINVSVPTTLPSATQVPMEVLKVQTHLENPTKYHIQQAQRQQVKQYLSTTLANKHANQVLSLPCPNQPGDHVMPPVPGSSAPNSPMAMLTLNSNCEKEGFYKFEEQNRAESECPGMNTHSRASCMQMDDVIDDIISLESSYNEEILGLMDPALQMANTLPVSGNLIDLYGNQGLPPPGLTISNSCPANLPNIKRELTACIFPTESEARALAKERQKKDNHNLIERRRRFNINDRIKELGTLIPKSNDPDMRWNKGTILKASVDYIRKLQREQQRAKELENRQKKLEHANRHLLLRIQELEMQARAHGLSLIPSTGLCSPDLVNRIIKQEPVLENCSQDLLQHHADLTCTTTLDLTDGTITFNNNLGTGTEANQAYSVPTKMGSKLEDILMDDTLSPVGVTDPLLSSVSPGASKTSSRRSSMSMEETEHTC
# GPR151 activ = activators of human GPR151; activation, % at 11.2 µM; PathHunter beta-arrestin GPR151 cells, luminescence; 650,000 compounds, 1% hits; Q8TDV0; in the data active means activation above about 4.9%
# TEAD-YAP block = TEAD-YAP interaction inhibition; AID 1259422; 640,000 compounds, 1.4% hits; inhibition, % at 9.12 µM; HEK-TIYL cells, TEAD-Gal4/YAP UAS-luciferase luminescence; in the data active means inhibition above about 32%
# Numbers stand for hits; n = inactive.
SMILES,FBW7 act,MITF inh,GPR151 activ,TEAD-YAP block
COc1ccc(CNc2cc(C)nc(-c3cccc(C)c3)n2)cc1,n,n,n,n
CN(C)CCN(C)C(=O)c1cccc(OC2CCN(C3CCC3)CC2)c1,n,n,n,n
CC[n+]1ccc(/C=C2\C=Cc3cc(C)ccc3N2C)cc1,n,n,n,58
O=C1CCCN1CCCNc1nc(Nc2cccnc2)nc2c1ncn2-c1ccsc1,n,n,n,46.8
COc1ccc(/C=N/NC(=O)COc2cc(C)ccc2C(C)C)cc1O,n,n,n,63
OCC1CCCN1c1nc(NCc2cccnc2)c2ncn(-c3ccsc3)c2n1 (centres undefined),n,n,n,54
O=[N+]([O-])c1ccc(N2CCN(c3ccccc3)CC2)c2ncccc12,n,n,n,n
Cc1ccc(-n2nc3ccc(NC(=O)COc4ccccc4)cc3n2)cc1Cl,5.2,n,n,n
O=C(c1ccc2c(=O)n(Cc3ccc4c(c3)OCO4)c(=S)[nH]c2c1)N1CCNCC1,n,n,n,n
Cc1cc(N2CCCCC2)nc2ccc(NC(=O)c3cccc(N(C)C)c3)cc12,n,n,n,n
O=C(NCCc1ccccc1)C1(S(=O)(=O)c2ccc(Cl)cc2)CC1,2.0,n,n,n
Cc1ccc(N=Cc2ccc(O)c(O)c2O)cc1F,n,69.0,n,n
Cc1cnc(Nc2ccncc2)nc1Nc1ccc(N2CCOCC2)cc1,n,n,n,40
COc1ccc(N2C(=O)NC3CC2(C)Oc2c(OC)cccc23)cc1 (centres undefined),n,n,n,n
O=C(Nc1ccc2oc(-c3cccc(F)c3)nc2c1)c1cc([N+](=O)[O-])ccc1Cl,n,n,n,37
COc1ccc(OC)c(/C=C2/SC(=Nc3ccc(C)cc3)NC2=O)c1,n,n,n,51
O=C(N/N=C/c1ccc(O)cc1O)c1cc2ccccc2cc1O,n,n,n,67.0
COc1ccc(C(=O)C[n+]2cccc(Br)c2)cc1,n,n,n,n
COc1cc(OC)cc(C(=O)Nc2cc(C(=O)N(C)Cc3ccccc3)ccc2N2CC3CC(C2)c2cccc(=O)n2C3)c1 (centres undefined),n,n,n,n
COCCNC(=O)/C(C#N)=C/c1cn(CCOc2ccccc2C)c2ccccc12,n,n,n,n
CC(=O)N1CCOc2cc(S(=O)(=O)N3CCCCCC3)c(C)cc21,n,n,n,n
CN(C)S(=O)(=O)c1ccc(C(=O)NC(=S)Nc2ccc(-c3nc4ccccc4[nH]3)cc2)cc1,3.9,n,n,n
COC(=O)C1=CN(Cc2ccc(F)cc2)C=C(C(=O)OC)C1c1cccc(F)c1,n,n,n,n
COCCOC(=O)c1[nH]c2c(c1C)C(=O)CC(c1ccccc1Cl)C2 (centres undefined),n,n,n,40
CCc1ccc2nc(N3CCC(C(=O)N4CCCC4)CC3)sc2c1,n,n,n,47.7
SMILES,FBW7 act,MITF inh,GPR151 activ,TEAD-YAP block
CCOC(=O)C1(CCOC)CCN(Cc2cc(C)ccc2C)CC1,n,n,n,n
CCOc1cc(C)c(C(C)C)cc1S(=O)(=O)N1CCN(C)CC1,n,n,n,n
Cc1ncn(-c2ccc(Nc3nccc(Nc4cccc(N5CCOCC5)c4)n3)cc2)n1,n,n,n,63
COC(=O)c1c(NC(=O)c2nn3c(C(F)(F)F)cc(-c4ccc(Br)cc4)nc3c2Cl)sc2c1CCCC2,n,n,n,n
CCC(O)(CC)C(=O)NN(C(=O)c1cccnc1Cl)c1ccccc1,n,n,n,n
Oc1ccc(CCNc2nc(Nc3ccncc3)nc3nc[nH]c23)cc1,n,n,n,n
C/C(=N\NC(=O)c1cc(-c2ccc(CC(C)C)cc2)n[nH]1)c1ccncc1,n,n,n,67
C/C(CC(C)C)=N\NC(=O)c1ccc(NCc2ccccc2)cc1,n,n,n,n
COc1cc(/C=C(/C#N)C(=O)Nc2cccc(C)c2)cc(Br)c1O,n,n,n,n
CCN(CC(=O)N1CCC(Cc2ccccc2)CC1)S(=O)(=O)c1ccc(Cl)cc1,n,n,n,n
N#Cc1c(NC(=O)CCc2ccccc2)sc2c1CCCC2,n,n,n,47
O=C(Cc1ccc2c(c1)OCO2)Nc1cc(Nc2ccccc2-c2ncn[nH]2)c(F)cn1,n,n,n,54
O=C1ON=C(c2ccccc2)/C1=C\c1ccc(O)cc1,n,59,n,n
O=C1c2ccc([N+](=O)[O-])cc2C(=O)N1c1ccc(O)cc1,n,n,n,n
CC(=O)c1cccc(-c2cc(Nc3ccc(N4CCOCC4)cc3)nc(N)n2)c1,n,n,n,46.5
Oc1c(C(Nc2ccccn2)c2ccccn2)ccc2cccnc12 (centres undefined),n,n,n,n
COc1ccccc1N(C=O)/C=C1\Sc2ccccc2C1=O,n,n,n,55
COc1ccc(/C=C/C(=O)OC2CCOC2=O)cc1 (centres undefined),n,n,n,n
NC(=O)c1ccc(N2CCN(S(=O)(=O)c3ccccc3)CC2)c([N+](=O)[O-])c1,n,n,n,34.2
CCOC(=O)c1c(C)oc2cc(C)c(NS(=O)(=O)c3cccs3)cc12,n,n,n,46
COc1ccc(S(=O)(=O)N2CCN(c3cc(-n4ccnc4)ncn3)CC2)c(C)c1C,n,n,n,56.5
Cn1c(=O)c2c(ncn2Cc2cccc(I)c2)n(C)c1=O,n,n,n,39
Cc1noc(C)c1-c1nc(NCCCN2CCCC2=O)c2ncn(-c3ccsc3)c2n1,n,n,n,59
Oc1ccc(-c2cnn3c(N4CCOCC4)ccnc23)cc1,n,n,n,98.3
Nc1nccc(-c2cc(F)c3nc(C4COc5ccc(C(=O)NC6CC6)cc5C4)[nH]c3c2)n1 (centres undefined),n,n,n,n
SMILES,FBW7 act,MITF inh,GPR151 activ,TEAD-YAP block
COC(=O)C1=C(C)N(C)C(=S)NC1c1ccc(OC)cc1 (centres undefined),n,n,n,n
COc1cc(-c2ccc(NC(=O)C3CCCO3)c(OC)c2)ccc1NC(=O)C1CCCO1 (centres undefined),n,n,n,n
c1ccc(CN=C2NN=C(c3ccccc3)CS2)cc1,n,n,n,n
Cn1c(-c2cccc([N+](=O)[O-])c2)cnc1NCc1cccc(O)c1,n,n,n,n
COCCCNc1ncnc2scc(-c3ccccc3)c12,n,n,n,59
COc1ccc2c(c1)CC(C(=O)Nc1ccc(-c3cn[nH]c3)cc1C(=O)NCC#N)CO2 (centres undefined),20,n,n,n
COc1ccc(C(=O)Oc2ccc(C=C3C(=O)NC(=S)NC3=O)cc2)cc1,n,n,n,n
CCOC(=O)N1CCN(C(=O)c2ccc(Cn3c(=S)[nH]c4ccccc4c3=O)cc2)CC1,n,n,n,45
c1csc(CNc2ncnc3sccc23)c1,n,n,n,32
Cc1[nH]n(-c2ccccc2)c(=O)c1C=Nc1ccc(N(C)C)cc1,n,63,n,n
Cc1cc(C)nc(SCc2cc(=O)c(OC(=O)c3ccccc3I)co2)n1,n,n,n,n
